Results: PubChem BioAssay AID492980 (National Center for Advancing Translational Sciences (NCATS), 2010)
In all, about 1,400 compounds went through this assay and fewer than 10 were called active. Another 11% or so got no clear call; they are omitted. Calls come from the whole dose curve. Only a sample is shown.

Assay: Assay for Inhibitors of Influenza NS1 Protein Function: Hit Validation
Details: influenza NS1 function cell assay, 15-point titration; series mostly up to 32.9 µM
From the text: NIH Chemical Genomics Center [NCGC]
NIH Molecular Libraries Probe Centers Network [MLPCN]
Assay Submitter (PI): Daniel Engel
Influenza is a world-wide public health problem and emerging forms of the virus have the potential to cause a pandemic of equal or greater magnitude to the outbreaks recorded in 1918, 1957 or 1968. Vaccine development is proceeding and there also exist two classes of anti-influenza compounds. However these therapeutic modalities are neither fully effective nor widely enough available to fulfill global needs. In addition their potential usefulness against newly emergent strains is not known. Efforts are needed to develop novel agents against influenza virus, including broad-spectrum agents. Identification of small molecules that inhibit NS1 function either directly or by interfering with specific cellular pathways may be a key to increasing our defense against the virus.
We have miniaturized and optimized a cell based assay in which NS1 from influenza A is expressed in the budding yeast S. cerevisiae. NS1 is a multi-functional protein that counters the host innate immune response and facilitates viral versus cellular gene expression. Expression of NS1 causes a pronounced slow growth phenotype in yeast due to its intrinsic molecular activities. Small molecules that suppress the slow growth phenotype can be identified by a straightforward growth recovery assay using optical density (OD) as the measurement. The same yeast strain not expressing NS1 was used as positive control in the yeast growth recovery assay. The present experiment attempted to confirm the activity of compounds observed in the primary screen.
The yeast S. cerevisiae control and NS1 expressing cells were kindly supplied by laboratory of Dr. Daniel Engel, University of Virginia. Yeast starter cultures were stored in single use aliquots at -80C.
1. Yeast culture medium per liter: 1.2 g Yeast Nitrogen Base (w/out amino acids and Ammonium Sulphate), 5.0g Ammonium Sulphate, 0.77g -URA DO (drop-out) Supplement, adjust pH to 6.0. Adjust to 2% glucose prior to inoculating with yeast.
2. Yeast assay medium: 1.2 g Yeast Nitrogen Base (w/out amino acids and Ammonium Sulphate), 5.0g Ammonium Sulphate, 0.77g -URA DO (drop-out) Supplement, adjust pH to 6.0. Adjust to 2% D-galactose prior to inoculating with yeast.
1. Inoculate 100 mls of yeast culture medium with 1 ml of frozen yeast aliquote. Incubate overnight at 30C, 250RPM.
2. Harvest overnight culture at 4000 RPM and wash pellet with 15 mls H2O 3x.
3. Re-suspend washed pellet in 10 mls of yeast assay medium.
4. Prepare a 1:100 dilution of re-suspended culture in yeast assay medium.
5. Dispense 3.5 ul per well of reagents in step 4 in columns 2-48 in a black clear bottom 1536 well plate.
6. Dispense 3.5 ul per well of yeast assay medium in column 1 only.
7. Transfer 23 nl of compound per well.
8. Dispense 3.5 ul per well of yeast assay medium in columns 1-48.
9. Read plate using Viewlux protocol for optical density 600 (OD600) using excitation filter 600nm.

Compound	outcome
Cc1cccc(N=C2NN=C(c3c[nH]c4ccccc34)CS2)c1	inactive
Cc1ccc(-c2ccc(=O)n(CC(=O)NCCCN3CCCCC3)n2)cc1	inactive
CC(C)CCN(C(=O)c1csnn1)C(C(=O)NC1CCCC1)c1ccccc1 (stereo unspecified)	inactive
COc1ccccc1C(=O)Nc1ccnn1C1CCN(C(=O)C(C)(C)C)CC1	inactive
COc1ccc(C(C(=O)NC2CCCCC2)N(C(=O)Cc2c[nH]c3ccccc23)c2ccccc2)cc1OC (stereo unspecified)	inactive
O=C1c2cccc(OCC(=O)N3N=C(c4cccs4)CC3c3ccc(F)cc3)c2CCN1Cc1ccccc1 (stereo unspecified)	inactive
COc1cccc(OC)c1C(=O)Nc1nnc(C(C)C)s1	inactive
Cn1c(CC(=O)Nc2ccccc2)nnc1SCC(=O)c1ccccc1	inactive
COc1cc2c(cc1NC(=O)CN1CCN(S(=O)(=O)c3ccc(F)cc3)CC1)oc1ccccc12	inactive
CCCc1cc(=O)[nH]c(SCC(=O)c2cc(C)n(CCC)c2C)n1	inactive
Cc1cccc([C@@H]2[C@@H]3C(=O)N(Cc4ccccc4)C(=O)[C@@H]3[C@]3(C)C(=O)N(c4ccc(Br)cc4)C(=O)N23)c1	inactive
Nc1cccc(-c2cc(-c3ccccc3)nc(-c3cccc(N)c3)n2)c1	inactive
COc1ccc(S(=O)(=O)Nc2c(C)n(C)n(-c3ccccc3)c2=O)cc1	inactive
Cc1cccc(-n2c(SCC(=O)Nc3cccc(S(=O)(=O)NC4=NCCCCC4)c3)nc3ccccc3c2=O)c1C	inactive
O=C1NC(=O)N(CCc2ccc(F)cc2)C(=O)/C1=C/C=C/c1ccccc1	inactive
COCCn1c(C)cc(C2=NNC(=Nc3ccc(F)cc3)SC2)c1C	inactive
CCOc1ccc(Nc2nc(Cl)nc(N3CCN(c4ccc(OC)cc4)CC3)n2)cc1	inactive
COC(=O)c1c(NC(=O)c2cccs2)sc2c1CCCC2	inactive
CC(C(=O)O)N1C(=O)c2cccc3cccc1c23 (stereo unspecified)	inactive
COCCN1C(=O)c2oc3c(C)cc(C)cc3c(=O)c2C1c1cccc(O)c1 (stereo unspecified)	inactive
Cc1cc2cc(CNC(=O)c3cccs3)ccc2[nH]1	inactive

Compound	outcome
COc1ccc(-n2c(C)cc(C(=O)CSc3nnc(-c4cccs4)o3)c2C)cc1	inactive
Cc1ccc2c(c1)N(S(=O)(=O)c1cc(-c3cc(C)no3)ccc1C)CCO2	inactive
C1=C(N2CCOCC2)/C(=C/c2nc3ccccc3[nH]2)CC1	inactive
Cc1ccccc1C(OCC(O)CN1CCCCC1CCO)c1ccccc1 (stereo unspecified)	inactive
CCc1ccc(S(=O)(=O)Nc2cc3c(cc2N2CCCCC2)n(C)c(=O)c(=O)n3C)cc1	inactive
CC[C@@H](C)[C@@H](C(=O)N1CCN(C(=O)OC(C)(C)C)CC1)n1cc(CCC(=O)O)nn1	inactive
N#Cc1c(-c2cccs2)nc(SCC(=O)c2ccc(Br)cc2)[nH]c1=O	inactive
CN1CCN(C(=O)COc2ccc(C(C)(C)C)cc2Br)CC1	inactive
CC(C)c1c(O)nc(SCCOc2ccc(Cl)cc2)[nH]c1=O	inactive
Cc1cc(=O)[nH]c(SCc2cc(Cl)ccc2OC(F)F)n1	inactive
O=C(CSC1=Nc2ccccc2C2=NC(CC(=O)NCc3ccco3)C(=O)N12)NCc1ccco1 (stereo unspecified)	inactive
Cc1cc(C)c2cc(CN(Cc3nnnn3Cc3ccc(F)cc3)C3CCCC3)c(=O)[nH]c2c1	inactive
O=S(=O)(c1ccc(OCC(O)CN2CCN(c3ccccc3Cl)CC2)cc1)N1CCOCC1 (stereo unspecified)	inactive
COc1cccc(-n2c(SCC(=O)NC3CCCCC3)nc3n[nH]c(C)c3c2=N)c1	inactive
CN(C)c1ccc(/C=C/C(=O)c2ccc(C(C)(C)C)cc2)cc1[N+](=O)[O-]	inactive
COc1ccc(-c2nc(CS(=O)CC(=O)NCc3ccccn3)c(C)o2)cc1 (stereo unspecified)	inactive
O=C(O)CC(Cn1cnnn1)c1ccccc1 (stereo unspecified)	inactive
C[C@@H](C(=O)Nc1ccc2ccccc2c1)[C@@H]1C[C@@]1(C)[C@@H](NC(=O)c1cccnc1)c1ccccc1	inactive
COC(=O)C1=C(C)N=C2SC(C)C(=O)N2C1/C=C/c1ccccc1 (stereo unspecified)	inactive
CCCc1nc2ccccc2c(=O)n1NC(=O)c1c(O)c2ccccc2[nH]c1=O	inactive
